LMP1 NFkB inh = reduces LMP1-driven NF-kappaB luciferase signal; LMP1-induced NF-kappaB luciferase reporter cells, luminescence; inhibition, % at 12.5 µM; 350,000 tested, 0.69% active; in the data active = inhibition above about 41%
TRPM1 prom inh = inhibitors of MITF-driven TRPM1 promoter in melanoma cells; SK-MEL-5 TRPM1 promoter luciferase, 24 h; inhibition, % at 12.5 µM; 330,000 tested, 0.83% active; AID 488899;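 active = mean inhibition across replicates of 60% or more, whatever share of single replicates reaches that level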
Shn3 inh set2 = inhibitors of Schnurri-3 3'UTR reporter in osteoblasts; AID 588674; inhibition, % at 12.5 µM; Clone20 osteoblast Shn3 3'UTR firefly luciferase, 24 h; 360,000 tested, 0.52% active;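 active = mean inhibition of at least 75% with every replicate also reaching 75%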
Peg3 promoter = reduces Peg3 promoter-driven luciferase expression in HeLa. 360,000 tested, 1.7% active. inhibition, % at 20 µM. HeLa PEG-Prom luciferase reporter, luminescence, overnight;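 active = inhibition of at least 50% at 20 µM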
TWEAK-Fn14 inh = blocks TWEAK-Fn14 interaction in a reporter cell assay; TWEAK-stimulated Fn14 reporter cells, luciferase luminescence, 8 h; inhibition, % at 10 µM; 360,000 tested, 2% active; in the data active = inhibition above about 50%
TROY signal inh = inhibitors of TROY-dependent NF-kB signaling | Q293 LMP1-TROYcd NF-kB luciferase reporter, 4 h | inhibition, % at 10 µM | 360,000 tested, 0.98% active;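 active = compounds whose plate-normalised and pattern-corrected inhibition of the luciferase reporter signal at the single screening dose is 50% or more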
A number is an active result. Most compounds without a hit are left out; they make up all but 4.1% or so of the library.

`CCCc1cc(=O)oc2cc(C)cc(OCC(=O)N[C@@H](CSCc3ccccc3)C(=O)O)c12` gave LMP1 NFkB inh inactive, Shn3 inh set2 inactive, Peg3 promoter inactive, TWEAK-Fn14 inh inactive and TROY signal inh inactive.
For O=C(CCS(=O)(=O)c1ccccc1)Nc1cccc(-c2nc3ccccc3s2)c1 the results were LMP1 NFkB inh inactive, TRPM1 prom inh inactive, Shn3 inh set2 inactive, Peg3 promoter inactive, TWEAK-Fn14 inh 86.8 and TROY signal inh 57.3.
Cc1ccc(Cc2c(-c3ccc(C)cc3)nc3c(C)cc(Br)cn23)cc1 was read as Shn3 inh set2 inactive, Peg3 promoter inactive, TWEAK-Fn14 inh inactive and TROY signal inh inactive.
O=C(COc1ccc(Cl)cc1)NCCNC(=O)c1ccccn1 was read as LMP1 NFkB inh inactive, TRPM1 prom inh inactive, Shn3 inh set2 inactive, Peg3 promoter inactive, TWEAK-Fn14 inh inactive and TROY signal inh inactive.
Cn1c(=O)c2cc(NC(=O)NCc3ccccc3)ccc2n1C/C=C/c1ccccc1 was read as Shn3 inh set2 inactive, Peg3 promoter inactive, TWEAK-Fn14 inh inactive and TROY signal inh inactive.
`CCCC(=O)N1CCN(c2ccc(NC(=O)c3cc4ccccc4o3)cc2Cl)CC1` gave LMP1 NFkB inh inactive, TRPM1 prom inh inconclusive, Shn3 inh set2 91.5, Peg3 promoter 103.8, TWEAK-Fn14 inh 95.0 and TROY signal inh 81.5.
Cc1ccc(C)c(OCCCNCc2ccccc2)c1 was read as LMP1 NFkB inh inactive, TRPM1 prom inh inactive, Shn3 inh set2 inactive, Peg3 promoter inactive, TWEAK-Fn14 inh inactive and TROY signal inh inactive.
For O=C(/C=C/c1ccccc1)CCN1CCCCC1 the results were LMP1 NFkB inh inactive, TRPM1 prom inh inactive, Shn3 inh set2 inactive, Peg3 promoter 105, TWEAK-Fn14 inh inactive and TROY signal inh inactive.
Screening CCCOc1ccc(C(=O)Nc2ccc(S(=O)(=O)NC3=NCCCCC3)cc2)cc1 returned LMP1 NFkB inh inactive, TRPM1 prom inh inactive, Shn3 inh set2 inactive, Peg3 promoter inactive, TWEAK-Fn14 inh inactive and TROY signal inh inactive.
`C[C@H]1CN([C@@H](C)CO)C(=O)CCCn2cc(nn2)CO[C@@H]1CN(C)S(=O)(=O)c1cccc(F)c1` gave LMP1 NFkB inh inactive, Shn3 inh set2 inactive, Peg3 promoter inactive, TWEAK-Fn14 inh inactive and TROY signal inh inactive.
For CCOc1ccc(NS(=O)(=O)c2cc(C(=O)N3CCN(C(C)=O)CC3)ccc2Cl)cc1 the results were LMP1 NFkB inh inactive, TRPM1 prom inh inactive, Shn3 inh set2 inactive, Peg3 promoter inactive, TWEAK-Fn14 inh 89 and TROY signal inh inactive.
CC1=NN(S(=O)(=O)c2ccc(Cl)cc2Cl)C(=O)c2ccccc2O1 was read as LMP1 NFkB inh inactive, TRPM1 prom inh inactive, Shn3 inh set2 inactive, Peg3 promoter inactive, TWEAK-Fn14 inh 68 and TROY signal inh inactive.
For Cc1ccc(CNC(=O)c2ccc(N3CCC4(CC3)CC(c3cccc(Br)c3)=NO4)c(NC(=O)c3ccc(Cl)c([N+](=O)[O-])c3)c2)cc1 the results were LMP1 NFkB inh inactive, TRPM1 prom inh inactive, Shn3 inh set2 inactive, Peg3 promoter inactive, TWEAK-Fn14 inh inactive and TROY signal inh inactive.
For O=C(COc1ccccc1[N+](=O)[O-])Nc1ccc(NC(=O)c2cc3ccccc3o2)cc1 the results were LMP1 NFkB inh inactive, TRPM1 prom inh inactive, Shn3 inh set2 inactive, Peg3 promoter inactive, TWEAK-Fn14 inh inactive and TROY signal inh 51.9.
`COc1ccc(CN([C@H](CO)CC(C)C)S(=O)(=O)N(Cc2ccccc2)[C@H](CO)CC(C)C)cc1` gave LMP1 NFkB inh inactive, TRPM1 prom inh inactive, Shn3 inh set2 inactive, Peg3 promoter 83, TWEAK-Fn14 inh inactive and TROY signal inh inactive.
COc1ccc(Nc2ccnc(Nc3ccc(OC)cc3)n2)cc1 was read as LMP1 NFkB inh inactive, TRPM1 prom inh inactive, Shn3 inh set2 inactive, Peg3 promoter inactive, TWEAK-Fn14 inh 64 and TROY signal inh inactive.
`CCC(=O)N1CCN(c2ccc(NC(=O)c3cc4ccccc4o3)cc2Cl)CC1` gave LMP1 NFkB inh inactive, TRPM1 prom inh inactive, Shn3 inh set2 inactive, Peg3 promoter 107.7, TWEAK-Fn14 inh 92.7 and TROY signal inh 66.1.
For COc1ccc(NC(=O)CCC(=O)NCCO)cc1 the results were LMP1 NFkB inh inactive, TRPM1 prom inh inactive, Shn3 inh set2 inactive, Peg3 promoter inactive, TWEAK-Fn14 inh inactive and TROY signal inh inactive.
For C/C(N)=C(/C#N)C(=O)COC(=O)Cc1coc2ccc3ccccc3c12 the results were LMP1 NFkB inh inactive, TRPM1 prom inh inactive, Shn3 inh set2 inactive, Peg3 promoter inactive, TWEAK-Fn14 inh inactive and TROY signal inh inactive.
Cc1ccc(S(=O)(=O)N2CCOCC2)cc1NC(=O)CSc1nnc(COc2ccccc2F)n1N was read as LMP1 NFkB inh inactive, Shn3 inh set2 inactive, Peg3 promoter inactive, TWEAK-Fn14 inh inactive and TROY signal inh inactive.
`COc1cc(NC(=O)Cn2ncc(Cl)c(Cl)c2=O)c(C)cc1[N+](=O)[O-]` gave LMP1 NFkB inh 81, TRPM1 prom inh 103, Shn3 inh set2 97, Peg3 promoter 98, TWEAK-Fn14 inh 98 and TROY signal inh 68.
Screening NC(=O)c1cc(S(=O)(=O)NCc2ccc(Br)cc2)cs1 returned LMP1 NFkB inh inactive, TRPM1 prom inh inactive, Shn3 inh set2 inactive, Peg3 promoter inactive, TWEAK-Fn14 inh inactive and TROY signal inh inactive.
For CC(C)(CNC(=S)NCCc1ccccc1)CNC(=S)NCCc1ccccc1 the results were LMP1 NFkB inh inactive, TRPM1 prom inh inactive, Shn3 inh set2 inactive, Peg3 promoter inactive, TWEAK-Fn14 inh 56 and TROY signal inh inactive.
COc1ccc(C(=O)CC(=O)C(=O)Nc2ccc(Cl)cc2)cc1 was read as LMP1 NFkB inh inactive, TRPM1 prom inh inactive, Shn3 inh set2 inactive, Peg3 promoter inactive, TWEAK-Fn14 inh inactive and TROY signal inh inactive.
`CCOC(=O)c1c(C)[nH]c(C)c1C(=O)COC(=O)c1ccc([N+](=O)[O-])s1` gave LMP1 NFkB inh inactive, TRPM1 prom inh 76, Shn3 inh set2 inactive, Peg3 promoter inactive, TWEAK-Fn14 inh inactive and TROY signal inh inactive.
For O=S(=O)(c1ccccc1)c1ncc(C(F)(F)F)cc1Cl the results were LMP1 NFkB inh inactive, TRPM1 prom inh inactive, Shn3 inh set2 inactive, Peg3 promoter 71, TWEAK-Fn14 inh inactive and TROY signal inh inactive.
CN(C(=O)CSc1nc2ccccc2n1C)C1CCS(=O)(=O)C1 (centres undefined) was read as LMP1 NFkB inh inactive, TRPM1 prom inh inactive, Shn3 inh set2 inactive, Peg3 promoter 68, TWEAK-Fn14 inh inactive and TROY signal inh inactive.
COc1ccc(C(C(=O)NC2CCCC2)N(CCO)C(=O)Cn2nnc(-c3ccc(C)o3)n2)cc1OC (centres undefined) was read as LMP1 NFkB inh inactive, TRPM1 prom inh inactive, Shn3 inh set2 inactive, Peg3 promoter inactive, TWEAK-Fn14 inh inactive and TROY signal inh inactive.
COc1cc2c(cc1OC)C(c1ccc(-c3ccccc3Cl)o1)=NCC2 was read as LMP1 NFkB inh 51, TRPM1 prom inh inactive, Shn3 inh set2 inactive, Peg3 promoter inactive, TWEAK-Fn14 inh inactive and TROY signal inh inactive.

Source: PubChem (several laboratories)
